Experiment [1] in a line: inhibitors of TNFa-induced NFkB p65 translocation, primary screen, imaging, HUVEC, MLSMR starter and 10KST1 sets (AID 438).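 Also: compound added about 3h40 before a 20 min TNFalpha stimulation.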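 As to inhibition: signal is the nuclear over cytoplasmic p65 intensity ratio per well.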 As to conditions: HUVEC TNFa-induced p65 nuclear translocation; cell count: measured here: nuclei count (cytotoxicity indicator), at 2.08 µM; inhibition: at 2 µM, stronger effect = higher value, 0% TNFa-plus-vehicle, 100% no-TNFa wells.
Experiment [2] can be described thus: reduction of polyQ htt aggregates in cells – imaging, exon1htt(103Q)mCFP cells, high-content imaging, primary screen (AID 483;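 active = visual image review flags a hit and inhibition of aggregation exceeds 20%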;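 also: compound exposure lasted 3 days before fixation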;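 as to nuclei count: percent of the per-plate median nuclei count of sample wells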). As to conditions: exon1htt(103Q)mCFP cell line, aggregate imaging, at 2 µM; inhibition of aggregation: stronger effect = higher value; nuclei count: measured here: cell count, toxicity.
The nature of experiment [3]: endothelial E-selectin expression blockers – imaging, HUVEC, immunofluorescence, MLSMR starter and 10KST1 sets, primary screen (AID 487;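 active = visually confirmed hit in the image check and inhibition above 20%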;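 as to inhibition: signal is fraction of cell area covered by stained E-selectin grains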;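 as to nuclei count: 100% = median nuclei count of all wells on the same plate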). As to conditions: HUVEC TNFalpha-induced E-selectin immunofluorescence imaging, at 2 µM; inhibition: stronger effect = higher value; nuclei count: measured here: cell number, toxicity.
Experiment [4] has as its target Voltage-gated potassium channel subunit beta-2 (Rattus norvegicus) (UniProt P62483). As to the kind of experiment: inhibitors of rat Kvbeta2 reductase activity – biochemical, NADPH fluorescence, primary screen (AID 622;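 active = fluorescence slope higher than the sample average by over 3 SD, cut at about -0.22 in these data, passing the limit was not always enough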;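 also: slope of raw intensity against log time taken from 70 to 1610 s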). As to conditions: recombinant KvBeta, 4-cyanobenzaldehyde reduction, at 10 µM, stronger effect = higher value.
Experiment [5] shares this target. Briefly: enhancers of rat Kvbeta2 NADPH turnover – biochemical, NADPH fluorescence, primary screen (AID 623;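 active = NADPH fluorescence slope more negative than the mean of all samples by about 3 SD, 99.7% confidence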;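 also: fluorescence intensity change per second fitted from 20 to 320 s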). As to conditions: Recombinant KvBeta, NADPH fluorescence decrease slope, 10 min; at 10 µM; stronger effect = lower value.
The target in experiment [6] is Alpha-2C adrenergic receptor (Homo sapiens) (UniProt P18825). As to the kind of experiment: compounds altering alpha2C-coupled GIRK flux – cell-based, HEK293 alpha2C/GIRK1/2, thallium flux, primary screen (AID 624;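 active = fluorescence slope after compound addition differing from the mean of all screened samples at 99.7% confidence, in either direction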;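 also: slope of fluorescence ratio to pre-addition baseline per second over 15 to 24 s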). As to conditions: thallium flux BTC fluorescence, at 10 µM, actives lie on both sides.
A short description of experiment [7]: blockers of RIG-like receptor reporter activation – cell-based, Sendai virus stimulus, luciferase, 10K MLSCN set, TLR/RLR signaling modifier project, primary screen (AID 602276;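 active = inhibition at or above 50% at 10 µM; inactive = inhibition below 50%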;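 also: firefly luciferase from ISG56 promoter only with Renilla not read in this screen; 0% = Sendai virus plus DMSO and 100% = medium plus DMSO without virus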). Conditions: HEK293 RL24 IRF3 luciferase reporter, at 10 µM, stronger effect = higher value.
Experiment [8] in a line: TLR3 IRF3 reporter activation blockers – cell-based, poly I:C stimulus, luciferase, 10K MLSCN set, primary screen (AID 602277;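 active = inhibition of the reporter signal at or above 50%; inactive = inhibition below 50%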). As to conditions: HEK293-TLR3 RL24 IRF3 luciferase reporter, at 10 µM, stronger effect = higher value.

The source made the active and inactive calls.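 The calls were made as follows, unless noted: active = inhibition above 20% together with a positive visual image hit; inconclusive = visual image hit but inhibition not above 20%; inactive = no visual image hit.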

Voltage-gated potassium channel subunit beta-2 (Rattus norvegicus), sequence (P62483 whole entry, looked up): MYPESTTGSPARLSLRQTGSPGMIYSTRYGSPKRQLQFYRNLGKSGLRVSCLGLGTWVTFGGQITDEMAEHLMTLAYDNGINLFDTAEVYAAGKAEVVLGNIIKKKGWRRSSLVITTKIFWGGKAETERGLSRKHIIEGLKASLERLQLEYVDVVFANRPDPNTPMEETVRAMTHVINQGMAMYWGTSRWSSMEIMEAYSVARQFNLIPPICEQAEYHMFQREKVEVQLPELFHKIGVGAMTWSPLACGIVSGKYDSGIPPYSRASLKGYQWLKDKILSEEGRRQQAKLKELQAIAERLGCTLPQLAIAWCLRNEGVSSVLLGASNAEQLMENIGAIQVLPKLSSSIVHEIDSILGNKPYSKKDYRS
Alpha-2C adrenergic receptor (Homo sapiens), sequence (P18825 whole entry, looked up): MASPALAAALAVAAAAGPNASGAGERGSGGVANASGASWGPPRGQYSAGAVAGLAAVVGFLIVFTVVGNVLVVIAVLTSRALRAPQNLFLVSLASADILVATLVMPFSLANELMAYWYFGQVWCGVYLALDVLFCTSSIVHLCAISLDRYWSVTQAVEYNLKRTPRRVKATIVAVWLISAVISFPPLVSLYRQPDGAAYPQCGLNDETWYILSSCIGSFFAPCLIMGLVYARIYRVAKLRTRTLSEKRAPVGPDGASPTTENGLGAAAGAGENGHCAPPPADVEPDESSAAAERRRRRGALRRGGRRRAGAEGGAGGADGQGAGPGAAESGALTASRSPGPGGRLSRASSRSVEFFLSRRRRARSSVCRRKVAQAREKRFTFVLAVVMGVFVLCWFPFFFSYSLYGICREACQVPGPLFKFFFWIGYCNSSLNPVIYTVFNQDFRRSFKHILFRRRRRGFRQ

For `Nn1c(Cc2ccccc2F)nnc1SCC(=O)N1CC(=O)Nc2ccccc21`, the cell count in experiment [1] came out at 324. Further, the inhibition in experiment [1] is 20.7% (inactive); in experiment [3] it was -11.5% (inactive); in experiment [7], 11.5% (inactive); in experiment [8] it was 36.8% (inactive). Moreover, the inhibition of aggregation in experiment [2] is 11.9% (inactive). Also, the nuclei count in experiment [2] turned out to be 107%; in experiment [3], 105%. Moreover, the fluorescence slope in experiment [4] was -0.39 (inactive). Besides, the NADPH fluorescence slope in experiment [5] was 6.9e-08 (inactive). Moreover, in experiment [6], the slope was 0.00403 (inactive).
`Cc1cc(C)nc(SCc2csc(N)n2)n1`: in experiment [1], the cell count is 338. The inhibition is -3.6% (inactive) in experiment [1], -56.8% (inactive) in experiment [3], -0.264% (inactive) in experiment [7] and -2.76% (inactive) in experiment [8]. The inhibition of aggregation in experiment [2] was -3.1% (inactive). Besides, the nuclei count worked out at 81.8% in experiment [2] and 100% in experiment [3]. Also, in experiment [4], the fluorescence slope was -0.347 (inactive). Moreover, in experiment [5], the NADPH fluorescence slope was -4.2e-05 (inactive). Also, in experiment [6], the slope is 0.00565 (inactive).
`O=C1CCCc2nc(N3CCCCC3)sc21`: the cell count in experiment [1] amounted to 629. The inhibition in experiment [1] is -15.2% (inactive); in experiment [3], -13.1% (inactive); in experiment [7], -57.2% (inactive); in experiment [8], -85.2% (inactive). In addition, in experiment [2], the inhibition of aggregation is -20.4% (inactive). Moreover, the nuclei count in experiment [2] came to 108%; in experiment [3], 86.9%. In experiment [4], the fluorescence slope was -0.424 (inactive). The NADPH fluorescence slope in experiment [5] was -4.5e-05 (inactive). Besides, in experiment [6], the slope was 0.00423 (inactive).
With `O=C(NC1CCCC1)c1ccc2nc[nH]c2c1`, in experiment [1], the cell count stood at 427. The inhibition in experiment [1] was 10.2% (inactive); in experiment [3], -41.4% (inactive); in experiment [7] it was 9.91% (inactive); in experiment [8], 13.1% (inactive). Besides, the inhibition of aggregation in experiment [2] was 0.8% (inactive). The figures for the nuclei count in experiment [2] and in experiment [3] were 101% and 114%, respectively. The fluorescence slope in experiment [4] was -0.62 (inactive). The NADPH fluorescence slope in experiment [5] is -3.9e-06 (inactive). Besides, the slope in experiment [6] was 0.00786 (inactive).
Turning to `O=C(NCCSc1c[nH]c2ccccc12)c1ccc(Br)o1`, the cell count in experiment [1] amounted to 564. Also, the inhibition in experiment [1] is 3.9% (inactive); in experiment [3], -35.7% (inactive); in experiment [7], 6.55% (inactive); in experiment [8] it was -6.47% (inactive). Further, in experiment [2], the inhibition of aggregation is -4.5% (inactive). Further, the nuclei count in experiment [2] turned out to be 114%; in experiment [3], 113%. The fluorescence slope in experiment [4] was -0.559 (inactive). In addition, the NADPH fluorescence slope in experiment [5] is -4.4e-05 (inactive). Also, the slope in experiment [6] was 0.00687 (inactive).
Consider `O=C(CCNS(=O)(=O)c1cccs1)Nc1ccccc1F`, for which the cell count in experiment [1] was determined as 714. Further, the inhibition in experiment [1] is -16.8% (inactive); in experiment [3], -9.8% (inactive); in experiment [7], 6.58% (inactive); in experiment [8] it was 7.01% (inactive). Further, in experiment [2], the inhibition of aggregation is -2.2% (inactive). Also, the nuclei count in experiment [2] came to 102%; in experiment [3], 109%. Moreover, the fluorescence slope in experiment [4] is -0.3 (inactive). Also, in experiment [5], the NADPH fluorescence slope was -6.3e-05 (inactive). Further, the slope in experiment [6] was 0.00565 (inactive).
On to `COc1ccc2[nH]c(=O)c(CN(C(=O)c3ccncc3)C(C)C)cc2c1`, for which, in experiment [1], the cell count is 438. For the same compound, the inhibition is -6.2% (inactive) in experiment [1], -13% (inactive) in experiment [3], 8.68% (inactive) in experiment [7] and 37.7% (inactive) in experiment [8]. For the same compound, in experiment [2], the inhibition of aggregation is 4.6% (inactive). The nuclei count in experiment [2] turned out to be 120%; in experiment [3], 147%. Besides, in experiment [4], the fluorescence slope was -0.448 (inactive). Moreover, in experiment [5], the NADPH fluorescence slope is -5.5e-05 (inactive). Moreover, in experiment [6], the slope was 0.00387 (inactive).
Regarding `CC(=O)N(C(C)=O)c1cccc2c(N(C(C)=O)C(C)=O)cccc12`, the cell count in experiment [1] was 450. Also, the inhibition in experiment [1] was -10.7% (inactive); in experiment [3] it was -28.6% (inactive); in experiment [7] it was 12.7% (inactive); in experiment [8], 31.6% (inactive). Further, the inhibition of aggregation in experiment [2] was 26.2% (inactive). Further, the nuclei count turned out to be 44.9% in experiment [2] and 87.9% in experiment [3]. Further, the fluorescence slope in experiment [4] was -0.431 (inactive). For the same compound, the NADPH fluorescence slope in experiment [5] is -5.3e-05 (inactive). In addition, the slope in experiment [6] is 0.00429 (inactive).
As for `COc1ccccc1N1CCN(C(=O)C(Cc2ccccc2)NC(=O)C2CCCCC2)CC1` (centres undefined), in experiment [1], the cell count is 370. Besides, the inhibition in experiment [1] is -0.9% (inactive); in experiment [3], -114% (inactive); in experiment [7] it was 0.074% (inactive); in experiment [8], 17.7% (inactive). The inhibition of aggregation in experiment [2] was 11.3% (inactive). Besides, the nuclei count was determined as 65.4% in experiment [2] and 96.1% in experiment [3]. In experiment [4], the fluorescence slope was -0.428 (inactive). In addition, in experiment [5], the NADPH fluorescence slope was -0.000112 (inactive). In addition, in experiment [6], the slope is 0.00516 (inactive).
`COc1cccc(/C=N/n2c(C)nc3ccccc32)c1OC`: the cell count in experiment [1] is 431. For the same compound, the inhibition was 0.5% (inactive) in experiment [1], -27.6% (inactive) in experiment [3], -7.57% (inactive) in experiment [7] and -59.7% (inactive) in experiment [8]. Moreover, the inhibition of aggregation in experiment [2] was 32.5% (active). Moreover, the figures for the nuclei count in experiment [2] and in experiment [3] were 84.3% and 123%, respectively. The fluorescence slope in experiment [4] was -0.391 (inactive). Further, the NADPH fluorescence slope in experiment [5] was 3.2e-05 (inactive). In experiment [6], the slope was 0.00613 (inactive).
As for `OC(CNCC1COc2ccccc2O1)COCc1cccs1` (centres undefined), the cell count in experiment [1] worked out at 615. Also, the inhibition was 0.8% (inactive) in experiment [1], -133% (inactive) in experiment [3], -3.3% (inactive) in experiment [7] and 2.31% (inactive) in experiment [8]. For the same compound, in experiment [2], the inhibition of aggregation was -9.6% (inactive). The nuclei count was determined as 105% in experiment [2] and 131% in experiment [3]. Further, the fluorescence slope in experiment [4] is -0.568 (inactive). Besides, the NADPH fluorescence slope in experiment [5] is 6.2e-06 (inactive). The slope in experiment [6] was 0.00544 (inactive).
Take `CCOC(=O)C1CCCN(C(=O)c2cc3c(=O)n4cccc(C)c4nc3n2C)C1` (centres undefined): in experiment [1], the cell count is 218. The inhibition in experiment [1] is -6% (inactive); in experiment [3] it was 75.9% (active); in experiment [7], 17.9% (inactive); in experiment [8] it was 23.7% (inactive). Further, the inhibition of aggregation in experiment [2] was 3.5% (inactive). For the same compound, the nuclei count in experiment [2] was 91.5%; in experiment [3] it was 66.5%. The fluorescence slope in experiment [4] was -0.467 (inactive). Also, the NADPH fluorescence slope in experiment [5] was -1.3e-05 (inactive). For the same compound, the slope in experiment [6] was 0.00547 (inactive).
Take `CC(C)(CSc1nncn1N)NS(=O)(=O)c1ccc(Cl)cc1`: the cell count in experiment [1] was found to be 690. The inhibition is -4.4% (inactive) in experiment [1], -17.3% (inactive) in experiment [3], -0.22% (inactive) in experiment [7] and 4% (inactive) in experiment [8]. Further, the inhibition of aggregation in experiment [2] was 11.7% (inactive). In addition, the values for the nuclei count in experiment [2] and in experiment [3] were 58.2% and 108%, respectively. In experiment [4], the fluorescence slope was -0.447 (inactive). For the same compound, the NADPH fluorescence slope in experiment [5] is -4.4e-05 (inactive). Further, in experiment [6], the slope is 0.00436 (inactive).
Turning to `CC(C)(C)OC(=O)N1CC=C2C(C#N)=C(N)C(C#N)(C#N)C(c3cccs3)C2C1` (centres undefined), the cell count in experiment [1] was determined as 828. Further, the inhibition was 2.4% (inactive) in experiment [1], -132% (inactive) in experiment [3], 13.2% (inactive) in experiment [7] and 8.03% (inactive) in experiment [8]. The inhibition of aggregation in experiment [2] is 16.5% (inactive). Also, the nuclei count in experiment [2] was determined as 102%; in experiment [3] it was 106%. Moreover, in experiment [4], the fluorescence slope was -0.476 (inactive). The NADPH fluorescence slope in experiment [5] is -2.5e-05 (inactive). In experiment [6], the slope is 0.00419 (inactive).
